# According to PubChem BioAssay (NCATS):
# Several values for one entry are separate records, joined by “and”; a condition that tells them apart may be missing. Equal entries are not always repeated. Records with an inconclusive call do not appear. A call without a number means that no potency is given here. The source holds several records for some structures; these can differ, active in one and inactive in another. Activity calls are given as the source filed them. Calls come from the whole dose curve; as a rule, active = well fitted curve in the direction sought with a large enough effect; inconclusive = small, poorly fitted or top-dose-only effect, or another doubt; inactive = no such curve, though single readings can be large; an effect the other way counts as inactive or inconclusive.
# Tests used:
# [1] = P-glycoprotein substrates identified in KB-8-5-11 adenocarcinoma cell line, qHTS therapeutic library screen (AID 1346987); note: nearly all actives have a fitted effect of over 65% in size
# Outline: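 KB-8-5-11: colchicine-selected sub-line of KB-3-1 over-expressing P-gp; assay medium lacked colchicine. 72 h drug exposure at 37 degree C, CellTiter-Glo.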
# [2] = NS1 protein of Zika virus - qHTS assay to identify small molecule inhibitors in human HEK 293 cells (AID 1347053); note: nearly all actives have a fitted effect of over 55% in size
# Outline: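 Following 20 h seeding, HEK 293 cells took compound, then 1 h later ZIKV MR766 (MOI = 0.5). Incubation ran 24 h at 37 C before TR-FRET detection of NS1; a drop in signal indicates inhibition.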
# [3] = qHTS of pediatric cancer cell lines to identify multiple opportunities for drug repurposing: Primary screen for TC32 cells (AID 1347089); note: nearly all actives have a fitted effect of over 60% in size
# Outline: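 Luminescent ATP read-out (CellTiter-Glo) of metabolically active TC32 cells after 48 h exposure. Concentration-response curves came from 11-point (MIPE, 0.78 nM–46 µM) or 8-point (NPC, 0.59 nM–46 µM) primary titrations; follow-up used 11 points.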
# [4] = qHTS of pediatric cancer cell lines to identify multiple opportunities for drug repurposing: Primary screen for DAOY cells (AID 1347090); note: nearly all actives have a fitted effect of over 55% in size
# Outline: (§1)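 Viability measured as metabolically active cells via CellTiter-Glo luminescence following 48 hours of compound exposure, 11-point dilutions in confirmatory testing. 500-1,000 cells/well plated 5 hours before dosing; controls were DMSO and 2.3 µM bortezomib.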
# [5] = qHTS of pediatric cancer cell lines to identify multiple opportunities for drug repurposing: Primary screen for SJ-GBM2 cells (AID 1347091)
# Outline: as §1
# [6] = qHTS of pediatric cancer cell lines to identify multiple opportunities for drug repurposing: Primary screen for A673 cells (AID 1347092); note: nearly all actives have a fitted effect of over 45% in size
# Outline: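 Cell viability of A673 measured by CellTiter-Glo ATP luminescence after 48 hours compound exposure. Dilution series spanned 0.78 nM to 46 µM (MIPE, 11-point) or 0.59 nM to 46 µM (NPC, 8-point); bortezomib 2.3 uM positive control.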
# [7] = qHTS of pediatric cancer cell lines to identify multiple opportunities for drug repurposing: Primary screen for SK-N-MC cells (AID 1347093)
# Outline: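 Metabolically active cells were quantified by ATP-dependent luminescence (CellTiter-Glo, 15 min at room temperature) following 48 h treatment. Cells had been plated at 500-1,000 per well and settled for 5 h beforehand.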
# [8] = qHTS of pediatric cancer cell lines to identify multiple opportunities for drug repurposing: Primary screen for BT-37 cells (AID 1347094)
# Outline: (§2)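 Plated cells (500-1,000 per well, growth media) were allowed to settle for 5 hours, treated with compound dilutions for 48 hours, then lysed with CellTiter-Glo for 15 min at room temperature before luminescence reading.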
# [9] = qHTS of pediatric cancer cell lines to identify multiple opportunities for drug repurposing: Primary screen for NB-EBc1 cells (AID 1347095)
# Outline: as §2
# [10] = qHTS of pediatric cancer cell lines to identify multiple opportunities for drug repurposing: Primary screen for U-2 OS cells (AID 1347096); note: nearly all actives have a fitted effect of over 50% in size
# Outline: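 Viability after 48 h compound treatment at 37C, 500-1,000 cells/well, read as ATP luminescence with CellTiter-Glo. Primary screens used 11-point (MIPE, 0.78 nM-46 µM) or 8-point (NPC, 0.59 nM-46 µM) final concentrations; follow-up screens used 11-point dilutions.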
# [11] = P-glycoprotein substrates identified in KB-3-1 adenocarcinoma cell line, qHTS therapeutic library screen (AID 1346986); note: nearly all actives have a fitted effect of over 60% in size;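 note: potency is for cytotoxicity meaning loss of cell viability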
# Outline: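 Compounds were tested in dose-response against KB-3-1 and KB-8-5-11 cells at 37 degree C for 72 h, and viability was measured by luminescence. AC50 values came from curve fitting with class-based activity calls.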
# [12] = qHTS of pediatric cancer cell lines to identify multiple opportunities for drug repurposing: Primary screen for Saos-2 cells (AID 1347097); note: nearly all actives have a fitted effect of over 40% in size
# Outline: as §2
# Potency is the fitted concentration of half-maximal effect.
Structure (SMILES),Potency [1],Potency [2],Potency [3],Potency [4],Potency [5],Potency [6],Potency [7],Potency [8],Potency [9],Potency [10],Potency [11],Potency [12]
NS(=O)(=O)c1cc(Cl)c(Cl)c(S(N)(=O)=O)c1,inactive,inactive,inactive,inactive,inactive,inactive,inactive,inactive,inactive,inactive,,
CC(C)c1c(C(=O)Nc2ccccc2)c(-c2ccccc2)c(-c2ccc(F)cc2)n1CC[C@H](O)C[C@@H](O)CC(=O)O,inactive,inactive,inactive,11.8 µM (active),16.6 µM (active),18.7 µM (active),23.5 µM (active),,,18.7 µM (active),,
CCC(=O)OCC(=O)[C@@]1(OC(=O)CC)[C@@H](C)C[C@@H]2[C@H]3CCC4=CC(=O)C=C[C@]4(C)[C@@]3(F)[C@@H](O)C[C@@]21C,,,inactive,1.18 µM (active),,1.87 µM (active),0.0372 µM (active),,inactive,inactive,inactive,
CC[C@]1(O)C[C@H]2CN(CCC3=c4ccccc4=N[C]3[C@@](C(=O)OC)(c3cc4c(cc3OC)N(C)[C@H]3[C@@](O)(C(N)=O)[C@H](O)[C@]5(CC)C=CCN6CC[C@]43[C@@H]65)C2)C1,1.48 µM (active),1.66 µM (active),0.0587 µM (active),0.469 µM (active),0.001 µM (active),0.0148 µM (active),0.0235 µM (active),0.122 µM (active),0.0296 µM (active),,,0.148 µM (active)
Cc1cnc(Nc2cccc(CN3CCOCC3)c2)nc1Nc1cccc(S(=O)(=O)NC(C)(C)C)c1,inactive and 4.11 µM (active),inactive,inactive,14.8 µM (active),4.18 µM (active),5.9 µM (active),2.64 µM (active),,4.18 µM (active),14.8 µM (active),,5.26 µM (active)
CC1(C)[C@H]2CC[C@]3(C)[C@@H](C(=O)C=C4[C@@H]5C[C@@](C)(C(=O)O)CC[C@]5(C)CC[C@]43C)[C@@]2(C)CC[C@@H]1O,inactive,inactive,inactive,inactive,inactive,inactive,inactive,inactive,,inactive,,
CN(C)CCN(Cc1ccc(Cl)cc1)c1ccccn1,inactive,inactive,inactive,29.6 µM (active),inactive,18.7 µM (active),10.5 µM (active),inactive,,inactive,,inactive
Cc1ccc(C(=O)N(CCCN)[C@@H](c2oc3cc(Cl)ccc3c(=O)c2Cc2ccccc2)C(C)C)cc1,0.0833 µM (active),10.5 µM (active),0.0033 µM (active),0.001 µM (active),0.001 µM (active),0.001 µM (active),23.5 µM (active),0.001 µM (active),0.001 µM (active),,,0.001 µM (active)
CC(NCCc1ccc(O)cc1)C(O)c1ccc(O)cc1 (configuration not stated),inactive,inactive,inactive,inactive,inactive,inactive,,inactive,inactive,inactive,,
CN(C)CCCNC(=O)c1ccc(-c2cc(O)c3ncccc3c2)cc1,,inactive,inactive,,inactive,23.5 µM (active),inactive,,,inactive,18.4 µM (active),
CC=C1C2C=C(C)CC1(N)c1ccc(=O)[nH]c1C2 (configuration not stated),inactive,inactive,inactive,inactive,inactive,inactive,inactive,inactive,inactive,inactive,,inactive
CC1(C)OC2CC3C4CC(F)C5=CC(=O)C=CC5(C)C4C(O)CC3(C)[C@]2(C(=O)CO)O1 (some centres not stated),inactive,inactive,inactive,inactive,inactive,inactive,inactive,inactive,inactive,inactive,,inactive
CC(=O)N1CCN(c2ccc(OCc3nn(C)c(C)c3-c3cccc4c(CCCOc5cc(C)c(Cl)c(C)c5)c(C(=O)O)n(Cc5cccnc5)c34)cc2)CC1,inactive,inactive,inactive,18.7 µM (active),23.5 µM (active),14.8 µM (active),4.18 µM (active),24.3 µM (active),14.8 µM (active),inactive,,18.7 µM (active)
Cc1ccc2c(=O)c3cccc(CC(=O)O)c3oc2c1C,,,inactive,14.8 µM (active),inactive,9.35 µM (active),16.6 µM (active),,,inactive,inactive,
CN1CCN2c3ncccc3Cc3ccccc3C2C1 (configuration not stated),inactive,inactive,inactive,inactive,inactive,inactive,inactive,inactive,inactive,inactive,,
N[C@@H](CC(=O)N1CCn2c(nnc2C(F)(F)F)C1)Cc1cc(F)c(F)cc1F,inactive,inactive,inactive,,inactive,inactive,18.7 µM (active),inactive,inactive,inactive,,
CCC(c1ccc(O)cc1)C(CC)c1ccc(O)cc1 (configuration not stated),inactive,inactive,inactive,,inactive,,1.05 µM (active),,,,,
CC(C)(F)C[C@H](N[C@@H](c1ccc(-c2ccc(S(C)(=O)=O)cc2)cc1)C(F)(F)F)C(=O)NC1(C#N)CC1,inactive,inactive,inactive,inactive,14.8 µM (active),inactive,,,,inactive,,inactive
Cc1c(C(=O)Nc2ccc(N3C[C@@H](C)O[C@@H](C)C3)nc2)cccc1-c1ccc(OC(F)(F)F)cc1,inactive,inactive,inactive,,18.7 µM (active),7.43 µM (active),16.6 µM (active),,14.8 µM (active),,,18.7 µM (active)
C[C@@H]1C[C@H]2[C@@H]3CCC4=CC(=O)C=C[C@]4(C)[C@@]3(F)[C@@H](O)C[C@]2(C)[C@@]1(O)C(=O)CO,inactive,inactive,inactive,,inactive,,0.001 µM (active),inactive,inactive,inactive,,
C[C@]12C=CC(=O)C=C1CC[C@@H]1[C@@H]2[C@@H](O)C[C@@]2(C)[C@@H]1CC[C@]2(O)C(=O)CO,inactive,inactive,inactive,inactive,,,29.6 µM (active),,14.8 µM (active),inactive,,inactive
CCCCN(CCCC)CC(O)c1cc(Cl)cc2c1-c1ccc(Cl)cc1C2=Cc1ccc(Cl)cc1 (configuration not stated),inactive,inactive,inactive,inactive,,inactive,,inactive,inactive,inactive,,inactive
COc1cc(F)c(C(C)C)cc1-c1ccc(C(F)(F)F)cc1CN1C(=O)O[C@H](c2cc(C(F)(F)F)cc(C(F)(F)F)c2)[C@@H]1C,inactive,inactive,inactive,inactive,,inactive,,,14.8 µM (active),inactive,,
CC(C)(CO)[C@@H](O)C(=O)NCCC(=O)O,inactive,inactive,inactive,inactive,inactive,,inactive,inactive,inactive,inactive,,inactive
C#C[C@]1(O)CC[C@H]2[C@H]3CCc4cc(OC)ccc4[C@H]3CC[C@@]21C,inactive,inactive,inactive,,inactive,18.7 µM (active),20.9 µM (active),inactive,inactive,inactive,,inactive
